The target of assay [1] is Androgen receptor (Homo sapiens) (UniProt P10275). Briefly: ATG_AR_TRANS: Attagene TRANS-FACTORIAL HepG2 Assay for human Androgen Receptor (AR) (AID 2282973). To be noted: HepG2 Attagene TRANS-FACTORIAL AR reporter transcription. In short, it runs like this:
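Steps: transfect HepG2 with multiple GAL4-UAS reporter transcription units (TRANS format, exogenous NR-Gal4 protein); dose 24 h; isolate RNA, reverse-transcribe, PCR-amplify, FAM-label, HpaI-digest; resolve by capillary electrophoresis. Positive direction vs DMSO.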

Assay [2] deals with human AMP-activated Protein Kinase, alpha 1 (AMPKa1), PRKAA1 (gene 5562) (UniProt Q13131). The assay can be described thus: NVS_ENZ_hAMPKa1: NovaScreen (NVS) Enzymatic Assay for human AMP-activated Protein Kinase, alpha 1 (AMPKa1) (AID 2283130). In short, it runs like this: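 Recombinant human AMPKα1 activity was measured cell-free by fluorescent substrate conversion with electrophoretic mobility-shift separation, 1 h after dosing. Duplicate single-point screening was at 25 uM; actives (≥30% inhibition) were retested in concentration-response up to 50 uM.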

Assay [3] addresses human Aurora Kinase A - serine/threonine-protein Kinase 6 (AurA), AURKA (gene 6790) (UniProt O14965). The assay can be described thus: NVS_ENZ_hAurA: NovaScreen (NVS) Enzymatic Assay for human Aurora Kinase A - serine/threonine-protein Kinase 6 (AurA) (AID 2283142). In short, it runs like this:
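Cell-free enzymatic assay with human Aurora A, 1 hour after dosing. Fluorescent substrate turnover detected after electrophoretic mobility shift separation of substrate and product. Screened at 25 uM, actives retested in concentration-response up to 50 uM.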

Assay [4] concerns the target human Fibroblast Growth Factor Receptor 1 (FGFR1), FGFR1 (gene 2260) (UniProt P11362). Briefly: NVS_ENZ_hFGFR1: NovaScreen (NVS) Enzymatic Assay for human Fibroblast Growth Factor Receptor 1 (FGFR1) (AID 2283159). Put shortly: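 Cell-free recombinant kinase with fluorescent substrate, product separated by electrophoretic mobility shift; read 1 hour after dosing, loss of signal relative to DMSO. Initial screen in duplicate at 25 uM, actives followed in concentration series.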

The target of assay [5] is human IkappaB Kinase alpha (IKKa), CHUK (gene 1147) (UniProt O15111). Briefly: NVS_ENZ_hIKKa: NovaScreen (NVS) Enzymatic Assay for human IkappaB Kinase alpha (IKKa) (AID 2283167). In short, it runs like this:
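Cell-free recombinant human IKKa with fluorescent substrate, product separated by electrophoretic mobility shift; read 1 hour after dosing. Primary screen duplicate at 25 uM, actives then concentration-response up to 50 uM; loss of signal relative to DMSO.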

Assay [6] has as its target human NIMA (Never In Mitosis Gene A)-Related Kinase 2 (NEK2), NEK2 (gene 4751) (UniProt P51955). Briefly: NVS_ENZ_hNEK2: NovaScreen (NVS) Enzymatic Assay for human NIMA (Never In Mitosis Gene A)-Related Kinase 2 (NEK2) (AID 2283188). Put shortly:
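Cell-free NEK2 enzyme activity after 1 h exposure, read by fluorescence with electrophoretic mobility shift separating substrate and product. Primary screen in duplicate at 25 uM; actives then run as concentration series. Loss of signal versus DMSO scored.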

Assay [7] deals with human Phosphatase and Tensin Homolog (PTEN), PTEN (gene 5728) (UniProt P60484). The assay can be described thus: NVS_ENZ_hPTEN: NovaScreen (NVS) Enzymatic Assay for human Phosphatase and Tensin Homolog (PTEN) (AID 2283203). In short, it runs like this: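 Cell-free recombinant human PTEN with fluorescent substrate; product separated by electrophoretic mobility shift and read by fluorescence 1 h after dosing. Primary screen in duplicate at 25 uM, actives followed in concentration series versus DMSO.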

Assay [8] addresses human Raf-1 Proto-Oncogene, serine/threonine Kinase (RAF1), RAF1 (gene 5894) (UniProt P04049). The assay can be described thus: NVS_ENZ_hRAF1: NovaScreen (NVS) Enzymatic Assay for human Raf-1 Proto-Oncogene, serine/threonine Kinase (RAF1) (AID 2283216). In short, it runs like this:
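Cell-free recombinant kinase with specific fluorescent substrate, product separated by electrophoretic mobility shift; read 1 h after dosing. Primary screen at 25 uM in duplicate; hits then run in concentration-response up to 50 uM, fitted as loss of signal versus DMSO.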

Assay [9] addresses human Tyrosine Protein Kinase Receptor Tie-2 (Tie2), TEK (gene 7010) (UniProt Q02763). The assay can be described thus: NVS_ENZ_hTie2: NovaScreen (NVS) Enzymatic Assay for human Tyrosine Protein Kinase Receptor Tie-2 (Tie2) (AID 2283225). Put shortly: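 Recombinant human Tie2 kinase activity was read cell-free by fluorescence with electrophoretic mobility shift, 1 hour after dosing. The screen used 25 uM in duplicate, then concentration-response up to 50 uM. Signal loss was scored against DMSO.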

The test system of assay [10] is rat Monoamine Oxidase, MAO-A, Peripheral (MAOAP), gene 29253. The assay can be described thus: NVS_ENZ_rMAOAP: NovaScreen (NVS) Enzymatic Assay for rat Monoamine Oxidase, MAO-A, Peripheral (MAOAP) (AID 2283237). In short, it runs like this:
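Rat liver mitochondrial membranes served as the MAO-A source, with enzyme activity measured by radiometric scintillation counting 1.17 hours after dosing. Loss of signal was fitted against DMSO; primary screen used 25 uM in duplicate, follow-up used concentration series.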

For assay [11], the target named is rat Monoamine Oxidase, MAO-B, Peripheral (MAOBP), Maob (gene 25750) (UniProt P19643). Briefly: NVS_ENZ_rMAOBP: NovaScreen (NVS) Enzymatic Assay for rat Monoamine Oxidase, MAO-B, Peripheral (MAOBP) (AID 2283242).
Assay [12] relates to rat Monoamine Oxidase, MAO-A, Central (MAOAC), gene 29253. The assay can be described thus: NVS_ENZ_rMAOAC: NovaScreen (NVS) Enzymatic Assay for rat Monoamine Oxidase, MAO-A, Central (MAOAC) (AID 2283243).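 Also: potency refers to inhibition seen as signal drop below DMSO baseline.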 Put shortly:
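Rat brain tissue extract used as enzyme source in a cell-free radiometric assay, read by scintillation counting 1.5 hours after dosing. Loss of signal relative to DMSO baseline scored; primary screen at 25 uM in duplicate, actives followed up in concentration series.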

Assay [13] deals with rat Corticotropin Releasing Factor Receptor (CRF), Crhr1 (gene 58959) (UniProt P35353). Briefly: NVS_GPCR_rCRF: NovaScreen (NVS) G Protein-Coupled Receptor Assay for rat Corticotropin Releasing Factor Receptor (CRF) (AID 2283300). In short, it runs like this: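 Rat cortical membranes used as receptor source in a radioligand competitive displacement binding assay; scintillation read 2 h after dosing. Primary screen run in duplicate at 25 uM; loss of signal versus DMSO baseline indicates binding.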

For assay [14], the target named is human Acetylcholinesterase (AChE), ACHE (gene 43) (UniProt P22303). Briefly: NVS_ENZ_hAChE: NovaScreen (NVS) Enzymatic Assay for human Acetylcholinesterase (AChE) (AID 2283129). In short, it runs like this:
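Cell-free colorimetric enzyme-activity assay; compounds read 0.33 hour after dosing, loss of signal vs DMSO baseline. Primary screen in duplicate at 25 uM single concentration, with active compounds retested in concentration series.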

Assay [15] deals with human Caspase 2 (CASP2), CASP2 (gene 835) (UniProt P42575). Briefly: NVS_ENZ_hCASP2: NovaScreen (NVS) Enzymatic Assay for human Caspase 2 (CASP2) (AID 2283135). In short, it runs like this: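 E. coli-expressed enzyme in a cell-free protease assay, fluorescence read 1 h after dosing. Compounds at 25 uM in duplicate, with concentration-response up to 50 uM for hits; loss of signal against DMSO baseline.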

For assay [16], the target named is rat Neurotensin Receptor (NTS), Ntsr1 (gene 366274) (UniProt P20789). Briefly: NVS_GPCR_rNTS: NovaScreen (NVS) G Protein-Coupled Receptor Assay for rat Neurotensin Receptor (NTS) (AID 2283308). Put shortly: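 Rat forebrain membranes; radioligand binding with competitive displacement, read by filter-based scintillation counting 1 h after dosing. Primary screen in duplicate at 25 uM; actives (e.g., 30% inhibition) rerun in concentration-response up to 50 uM, loss-of-signal versus DMSO.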

In assay [17] the target is rat Oxytocin Receptor (OXT), Oxtr (gene 25342) (UniProt P70536). Briefly: NVS_GPCR_rOXT: NovaScreen (NVS) G Protein-Coupled Receptor Assay for rat Oxytocin Receptor (OXT) (AID 2283330). In short, it runs like this:
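Radioligand displacement on rat uterine membranes, 1 h incubation, filter-based scintillation counting. Chemicals were screened in duplicate at 25 uM, and those passing threshold were retested in concentration-response up to 50 uM. Loss of binding was fitted versus DMSO.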

The target of assay [18] is human Protein Tyrosine Phosphatase Receptor Type C (PTPRC), PTPRC (gene 5788) (UniProt P08575). The assay can be described thus: NVS_ENZ_hPTPRC: NovaScreen (NVS) Enzymatic Assay for human Protein Tyrosine Phosphatase Receptor Type C (PTPRC) (AID 2283212). In short, it runs like this: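 Yeast-extracted human PTPRC used in a cell-free colorimetric enzyme activity read-out, 1 h after dosing. Primary screen in duplicate at 25 uM; actives rerun in concentration-response up to 50 uM, DMSO as baseline.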

Assay [19] has as its target Voltage-dependent N-type calcium channel subunit alpha-1B (Rattus norvegicus) (UniProt Q02294). The assay can be described thus: NVS_IC_rCaChN: NovaScreen (NVS) Ion Channel Assay for rat Calcium Channel, Type N (CaChN) (AID 2283317).

One may read the AC50 as the midpoint of the concentration-response curve, whichever way the signal moves.

Results filed as inconclusive are left out. Active and inactive are the calls of the source. The calls were made as follows: active = hit-call score of the fitted dose curve at least 0.9, where 1 is the maximum; inconclusive = response in the unintended direction; inactive = score below 0.9.

Chain of human Caspase 2 (CASP2), CASP2 (gene 835) (P42575 whole entry, looked up): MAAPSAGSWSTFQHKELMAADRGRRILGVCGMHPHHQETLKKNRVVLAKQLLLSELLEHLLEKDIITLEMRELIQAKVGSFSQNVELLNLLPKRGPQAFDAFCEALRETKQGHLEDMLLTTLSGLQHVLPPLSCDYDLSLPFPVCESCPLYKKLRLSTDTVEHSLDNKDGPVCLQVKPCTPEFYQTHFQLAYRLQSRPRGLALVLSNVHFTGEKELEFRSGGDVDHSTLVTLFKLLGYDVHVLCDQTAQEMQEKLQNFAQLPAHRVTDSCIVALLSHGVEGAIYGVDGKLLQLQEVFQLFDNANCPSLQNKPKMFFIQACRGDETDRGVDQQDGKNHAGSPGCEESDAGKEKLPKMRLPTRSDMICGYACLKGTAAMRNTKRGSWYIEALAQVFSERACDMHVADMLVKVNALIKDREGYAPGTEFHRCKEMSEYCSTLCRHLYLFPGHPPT
Chain of Androgen receptor (Homo sapiens) (P10275 whole entry, looked up, the tested form may be a part): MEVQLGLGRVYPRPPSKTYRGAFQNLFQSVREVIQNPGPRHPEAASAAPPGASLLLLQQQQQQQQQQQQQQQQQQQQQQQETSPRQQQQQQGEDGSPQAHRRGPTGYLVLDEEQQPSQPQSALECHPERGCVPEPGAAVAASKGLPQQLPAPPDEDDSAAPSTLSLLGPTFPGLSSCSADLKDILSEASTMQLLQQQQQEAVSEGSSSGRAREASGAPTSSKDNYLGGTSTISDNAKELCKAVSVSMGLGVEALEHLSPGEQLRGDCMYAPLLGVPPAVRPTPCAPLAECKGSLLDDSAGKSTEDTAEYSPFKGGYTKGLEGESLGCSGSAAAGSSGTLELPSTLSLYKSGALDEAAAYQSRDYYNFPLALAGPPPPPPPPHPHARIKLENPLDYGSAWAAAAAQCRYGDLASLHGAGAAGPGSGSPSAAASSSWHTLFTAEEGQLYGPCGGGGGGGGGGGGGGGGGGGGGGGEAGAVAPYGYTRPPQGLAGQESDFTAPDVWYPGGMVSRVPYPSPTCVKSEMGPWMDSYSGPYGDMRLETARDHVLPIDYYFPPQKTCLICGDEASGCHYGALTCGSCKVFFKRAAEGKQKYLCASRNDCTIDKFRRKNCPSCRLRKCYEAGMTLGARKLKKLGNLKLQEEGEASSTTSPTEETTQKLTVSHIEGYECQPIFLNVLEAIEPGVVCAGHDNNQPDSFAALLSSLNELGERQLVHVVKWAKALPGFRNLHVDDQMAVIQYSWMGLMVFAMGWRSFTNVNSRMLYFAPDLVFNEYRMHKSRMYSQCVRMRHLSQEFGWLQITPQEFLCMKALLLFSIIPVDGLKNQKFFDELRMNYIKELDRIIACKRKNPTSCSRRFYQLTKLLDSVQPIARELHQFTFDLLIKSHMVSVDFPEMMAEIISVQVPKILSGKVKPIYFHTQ
Chain of human Fibroblast Growth Factor Receptor 1 (FGFR1), FGFR1 (gene 2260) (P11362 whole entry, looked up): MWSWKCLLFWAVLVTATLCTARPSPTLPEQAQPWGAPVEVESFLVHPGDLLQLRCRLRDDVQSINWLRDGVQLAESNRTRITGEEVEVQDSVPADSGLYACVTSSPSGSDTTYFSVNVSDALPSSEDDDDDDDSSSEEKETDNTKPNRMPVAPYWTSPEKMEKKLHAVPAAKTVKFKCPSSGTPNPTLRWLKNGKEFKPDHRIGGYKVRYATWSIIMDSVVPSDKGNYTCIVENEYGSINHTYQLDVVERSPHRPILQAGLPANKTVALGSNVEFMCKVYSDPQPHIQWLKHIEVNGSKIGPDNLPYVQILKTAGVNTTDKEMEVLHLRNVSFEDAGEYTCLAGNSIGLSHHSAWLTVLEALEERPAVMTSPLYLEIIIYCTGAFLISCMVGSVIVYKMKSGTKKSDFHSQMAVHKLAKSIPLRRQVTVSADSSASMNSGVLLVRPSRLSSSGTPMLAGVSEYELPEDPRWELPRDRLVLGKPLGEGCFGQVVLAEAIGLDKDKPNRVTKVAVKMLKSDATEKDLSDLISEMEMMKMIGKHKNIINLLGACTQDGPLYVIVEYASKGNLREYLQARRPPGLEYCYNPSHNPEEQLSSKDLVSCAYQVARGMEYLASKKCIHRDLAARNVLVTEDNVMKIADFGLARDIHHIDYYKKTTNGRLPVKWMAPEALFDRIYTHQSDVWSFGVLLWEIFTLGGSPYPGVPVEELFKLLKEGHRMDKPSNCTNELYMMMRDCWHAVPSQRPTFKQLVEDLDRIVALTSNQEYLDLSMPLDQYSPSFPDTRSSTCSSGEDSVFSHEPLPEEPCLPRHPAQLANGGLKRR
Chain of rat Monoamine Oxidase, MAO-B, Peripheral (MAOBP), Maob (gene 25750) (P19643 whole entry, looked up): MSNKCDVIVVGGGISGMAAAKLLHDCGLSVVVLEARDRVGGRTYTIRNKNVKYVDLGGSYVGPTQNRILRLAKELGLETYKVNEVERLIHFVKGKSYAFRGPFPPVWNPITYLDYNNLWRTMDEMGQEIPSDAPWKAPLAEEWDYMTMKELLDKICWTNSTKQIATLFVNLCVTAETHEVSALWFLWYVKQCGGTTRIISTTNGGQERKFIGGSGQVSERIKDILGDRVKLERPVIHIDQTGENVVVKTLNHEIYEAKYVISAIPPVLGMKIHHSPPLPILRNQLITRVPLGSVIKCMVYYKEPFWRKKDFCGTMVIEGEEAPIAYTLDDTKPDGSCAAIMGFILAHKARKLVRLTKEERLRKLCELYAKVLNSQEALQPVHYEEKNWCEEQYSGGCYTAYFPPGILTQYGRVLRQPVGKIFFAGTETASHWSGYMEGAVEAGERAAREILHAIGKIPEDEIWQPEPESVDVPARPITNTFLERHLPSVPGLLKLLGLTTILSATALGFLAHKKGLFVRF
Chain of human Acetylcholinesterase (AChE), ACHE (gene 43) (P22303 whole entry, looked up): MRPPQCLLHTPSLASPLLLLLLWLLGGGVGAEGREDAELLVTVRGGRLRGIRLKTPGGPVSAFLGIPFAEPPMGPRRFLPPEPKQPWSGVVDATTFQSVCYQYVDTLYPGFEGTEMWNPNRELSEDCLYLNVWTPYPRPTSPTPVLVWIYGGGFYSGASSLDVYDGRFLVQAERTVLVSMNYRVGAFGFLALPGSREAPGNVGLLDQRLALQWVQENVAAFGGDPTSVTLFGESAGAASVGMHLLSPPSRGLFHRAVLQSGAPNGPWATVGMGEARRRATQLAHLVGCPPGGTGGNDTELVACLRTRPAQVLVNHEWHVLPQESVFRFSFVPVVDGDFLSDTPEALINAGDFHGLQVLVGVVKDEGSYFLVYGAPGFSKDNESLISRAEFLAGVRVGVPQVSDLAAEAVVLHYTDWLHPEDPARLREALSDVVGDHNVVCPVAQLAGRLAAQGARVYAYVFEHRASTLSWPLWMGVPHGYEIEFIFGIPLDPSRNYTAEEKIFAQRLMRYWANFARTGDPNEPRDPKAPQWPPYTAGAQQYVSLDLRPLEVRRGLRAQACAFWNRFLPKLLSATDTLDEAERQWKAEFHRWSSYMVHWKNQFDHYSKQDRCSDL
Chain of human Raf-1 Proto-Oncogene, serine/threonine Kinase (RAF1), RAF1 (gene 5894) (P04049 whole entry, looked up): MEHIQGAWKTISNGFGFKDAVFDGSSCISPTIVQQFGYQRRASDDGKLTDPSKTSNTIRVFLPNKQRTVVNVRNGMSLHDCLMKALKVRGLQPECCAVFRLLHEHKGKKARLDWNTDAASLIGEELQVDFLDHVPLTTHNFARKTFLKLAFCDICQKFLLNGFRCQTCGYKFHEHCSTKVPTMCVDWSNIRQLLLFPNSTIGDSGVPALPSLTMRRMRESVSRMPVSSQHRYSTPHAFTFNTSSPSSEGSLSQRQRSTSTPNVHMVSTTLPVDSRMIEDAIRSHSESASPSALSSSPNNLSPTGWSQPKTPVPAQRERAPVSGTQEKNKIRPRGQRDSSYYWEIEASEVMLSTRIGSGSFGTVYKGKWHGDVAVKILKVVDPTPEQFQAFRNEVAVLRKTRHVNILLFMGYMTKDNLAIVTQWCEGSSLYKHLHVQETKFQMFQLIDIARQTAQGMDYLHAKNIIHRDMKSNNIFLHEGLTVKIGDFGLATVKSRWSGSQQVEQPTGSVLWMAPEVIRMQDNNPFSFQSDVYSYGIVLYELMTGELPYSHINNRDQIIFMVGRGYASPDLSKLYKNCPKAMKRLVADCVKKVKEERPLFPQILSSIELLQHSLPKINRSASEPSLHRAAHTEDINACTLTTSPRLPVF
Chain of human NIMA (Never In Mitosis Gene A)-Related Kinase 2 (NEK2), NEK2 (gene 4751) (P51955 whole entry, looked up): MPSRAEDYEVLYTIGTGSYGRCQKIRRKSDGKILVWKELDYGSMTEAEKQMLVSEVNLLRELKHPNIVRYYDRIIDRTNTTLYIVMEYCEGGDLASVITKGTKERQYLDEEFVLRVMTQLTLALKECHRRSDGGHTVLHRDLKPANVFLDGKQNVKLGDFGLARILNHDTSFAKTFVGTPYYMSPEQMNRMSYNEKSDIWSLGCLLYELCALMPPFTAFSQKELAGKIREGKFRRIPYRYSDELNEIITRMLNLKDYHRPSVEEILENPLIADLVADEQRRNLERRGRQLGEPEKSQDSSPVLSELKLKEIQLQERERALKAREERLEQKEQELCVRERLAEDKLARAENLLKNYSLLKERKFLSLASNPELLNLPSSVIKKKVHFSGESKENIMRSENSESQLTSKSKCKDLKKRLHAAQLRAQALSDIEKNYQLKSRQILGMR
Chain of rat Neurotensin Receptor (NTS), Ntsr1 (gene 366274) (P20789 whole entry, looked up): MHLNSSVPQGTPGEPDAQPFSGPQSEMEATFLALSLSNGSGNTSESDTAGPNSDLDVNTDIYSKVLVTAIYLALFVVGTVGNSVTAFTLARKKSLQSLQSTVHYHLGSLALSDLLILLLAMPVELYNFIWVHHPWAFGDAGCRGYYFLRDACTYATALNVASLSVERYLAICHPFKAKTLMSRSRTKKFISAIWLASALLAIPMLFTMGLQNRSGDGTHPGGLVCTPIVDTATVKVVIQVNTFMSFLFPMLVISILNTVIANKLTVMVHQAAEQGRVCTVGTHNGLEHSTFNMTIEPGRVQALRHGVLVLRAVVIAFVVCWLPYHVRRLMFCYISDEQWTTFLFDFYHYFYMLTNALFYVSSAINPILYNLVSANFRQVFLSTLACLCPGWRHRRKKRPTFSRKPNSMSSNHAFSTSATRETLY

Regarding `CN(C)c1ccc(N=NS(=O)(=O)O)cc1`, the outcome in assay [1], in assay [2], in [3], in assay [4], in [5] and in [6] was inactive. For the same compound, the compound was classed as inactive in assay [7], in assay [8], in [9], in [12] and in [13]. Also, the AC50 in assay [10] is 21.1 µM (active); in [11], 23.8 µM (active).
`CN(C)C(=O)C1(N2CCCCC2)CCN(CC[C@@]2(c3ccc(Cl)c(Cl)c3)CN(C(=O)c3ccccc3)CCO2)CC1`: the compound was called inactive in assay [1]. Moreover, the AC50 in [14] was 4.93 µM (active).
As to `CN(C)c1ccc(C(=C2C=CC(=[N+](C)C)C=C2)c2ccc(N(C)C)cc2)cc1`, the compound was called inactive in assay [1]. Further, the AC50 in assay [14] is 6.48 µM (active); in assay [15], 18.2 µM (active); in assay [11], 25 µM (active); in [12], 25 µM (active); in assay [16] it was 6.82 µM (active); in assay [17], 20.9 µM (active).
Take `Oc1cc2ccccc2c2ccccc12`: the result in assay [1] was inactive. The results for the AC50 in assay [15], in [10] and in [12] were 14.6 µM (active), 3 µM (active) and 1.2 µM (active), respectively.
With `O=C(O)Cn1c(=O)n(Cc2ccc(Br)cc2F)c(=O)c2ccc(Cl)cc21`, the outcome in [1], in [15], in assay [4], in assay [18] and in [19] was inactive.
